PubChem BioAssay (Tox21)
Results filed as inconclusive are left out. Entries that show only a call come without a potency. Active and inactive are the calls of the source. The call rests on the fitted dose curve.

The compounds below were run against Retinoic acid receptor RXR-alpha (Homo sapiens) (UniProt P19793) (assay: qHTS assay to identify small molecule agonists of the RXR signaling pathway (AID 1159527; further: nearly all actives have a fitted effect of over 35% in size)). Conditions: HEK293T RXRa-UAS-bla, beta-lactamase ratio, 16 h; series mostly up to 76.8 µM.
Retinoic acid receptor RXR-alpha (Homo sapiens), sequence (P19793 whole entry, looked up): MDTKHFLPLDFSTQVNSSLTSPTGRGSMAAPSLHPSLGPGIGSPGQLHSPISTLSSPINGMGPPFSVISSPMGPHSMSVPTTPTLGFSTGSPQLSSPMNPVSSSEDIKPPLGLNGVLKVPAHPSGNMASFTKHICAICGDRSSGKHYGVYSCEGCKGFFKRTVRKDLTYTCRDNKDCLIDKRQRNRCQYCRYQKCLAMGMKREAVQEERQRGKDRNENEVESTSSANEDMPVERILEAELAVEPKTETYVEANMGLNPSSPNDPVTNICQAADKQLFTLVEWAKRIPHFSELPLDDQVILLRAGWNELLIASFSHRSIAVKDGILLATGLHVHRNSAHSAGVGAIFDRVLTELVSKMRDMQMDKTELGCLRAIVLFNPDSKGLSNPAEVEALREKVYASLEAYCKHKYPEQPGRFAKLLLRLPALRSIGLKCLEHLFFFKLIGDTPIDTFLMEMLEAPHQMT
Description: U.S. Tox21 Program National Center for Advancing Translational Sciences [NCATS] NIH Chemical Genomics Center [NCGC] U.S. Environmental Protection Agency [EPA] National Institutes of Environmental Health Sciences [NIEHS] National Toxicology Program [NTP] U.S. Food and Drug Administration [FDA] Tox21 Assay Overview: The Retinoid X receptor (RXR), a nuclear hormone receptor expressed in liver, spleen, placenta, epidermis, central nervous system. These receptors are able to form homo and heterodimers with other nuclear receptors and due to this heterodimerizing ability, RXR functions as master regulators producing diverse physiological effects. Three subtypes of RXR exist; alpha, beta and gamma. Retinoid X receptor alpha (RXR-alpha) has potential roles in metabolic signaling pathways, skin alopecia, dermal cysts, cardiac development, insulin sensitization etc. Therefore screening environmental chemicals on RXR-alpha signaling can be used for the studies focused on such therapeutic applications. For quantification of RXR-alpha ligands signaling, GeneBLAzer RXR alpha-UAS-bla HEK 293T (Life Technologies, Carlsbad, CA) cells containing a beta-lactamase reporter-gene under control of Retinoid X receptor-alpha response element were used to screen Tox21 10K library.
Tox21 Assay Protocol Summary: RXR-alpha HEK 293T cells were dispensed at 2,000 cells/6 uL of assay medium containing 2% charcoal-stripped FBS using a Multidrop Combi (ThermoFisher Scientific, Waltham, MA) dispenser. The assay was performed in black wall/clear-bottom 1536-well plates (Greiner Bio-One North America Inc. Monroe, NC). 9-cis retinoic acid was used as a positive control in the agonist mode screen. After the assay plates were incubated at 37 C and 5% CO2 for 5 hr, 23 nL of compounds dissolved in DMSO, positive controls or DMSO only were transferred to the assay plate by a Pintool station (Kalypsys, San Diego, CA). The assay plates were incubated at 37 C and 5% CO2 for 16 hr. One uL of LiveBLAzer B/G FRET substrate (Life Technologies) was added using a Flying Reagent Dispenser (Aurora Discovery, San Diego, CA) and the plates were incubated at room temperature for 2 hr. Fluorescence intensity (405 nm excitation, 460/530 nm emission) was measured using an Envision plate reader (PerkinElmer, Shelton, CT).
In the case of `COC(=O)[C@@H]1[C@H]2C[C@H]3c4[nH]c5ccccc5c4CCN3C[C@@H]2CC[C@@H]1O`, the Potency is reported as “inactive”.
In the case of `CC(=O)Nc1ccc(S(=O)(=O)Cl)cc1`, the Potency is reported as “inactive”.
With `CCc1ccc(C=O)cc1` the Potency was “inactive”.
In the case of `BrCCCCCBr`, the Potency is reported as “inactive”.
In the case of `COP(=O)(OC)OC(c1ccc(Cl)cc1)P(=O)(OC)OC` (stereo not given), the Potency is reported as “inactive”.
In the case of `O=C(OCC(O)CO)c1ccccc1Nc1ccnc2c(C(F)(F)F)cccc12` (stereo not given), the Potency is reported as “inactive”.
In the case of `O=C(O)c1ccc(Cl)cc1Cl`, the Potency is reported as “inactive”.
With `C=COCCOCCOCCOC=C` the Potency was “inactive”.
In the case of `Cc1cccc(C)c1OCC(C)N` (stereo not given), the Potency is reported as “inactive”.
With `C[C@@H](O)[C@H]1C(=O)N2C(C(=O)O)=C(SCCN=CN)C[C@H]12` the Potency was “inactive”.
`Nc1nnc(-c2cccc(Cl)c2Cl)c(N)n1` was tested, and the Potency was “inactive”.
With `CCOC(=O)/C=C/c1ccccc1` the Potency was “inactive”.
`CC(=O)c1ccc2c(c1)Cc1ccccc1-2` was tested, and the Potency was “inactive”.
For `BrCc1cccc(Oc2ccccc2)c1`, the Potency was “inactive”.
For `C=CC(OCC)OCC`, the Potency was “inactive”.
With `CC(=O)/C=C/C1C(C)=CCC(C)C1(C)C` (stereo not given) the Potency was “inactive”.
In the case of `CO[C@@H]1[C@@H](OC(N)=O)[C@@H](O)[C@H](Oc2ccc3c(O)c(NC(=O)c4ccc(O)c(CC=C(C)C)c4)c(=O)oc3c2C)OC1(C)C`, the Potency is reported as “inactive”.
For `COC(=O)c1ccccc1C(=O)c1ccc(OCCN2CCCCC2)cc1`, the Potency was “inactive”.
In the case of `Cc1cc2cc3c(C)cc(=O)oc3c(C)c2o1`, the Potency is reported as “inactive”.
`CCCCCCOc1ccccc1C(N)=O` was tested, and the Potency was “inactive”.
In the case of `C=C(C)C(=O)OCCN(CC)CC`, the Potency is reported as “inactive”.
`O=S(=O)(O)c1ccc2cc(O)c(S(=O)(=O)O)cc2c1` was tested, and the Potency was “inactive”.
`O=C1c2ccccc2C(=O)C1c1ccccc1` was tested, and the Potency was “inactive”.
For `CCOC(=O)CC(=O)c1ccccc1`, the Potency was “inactive”.
With `CNC(=O)[C@H]1O[C@@H](n2cnc3c(NCc4cc(Cl)ccc4OCc4cc(C)no4)ncnc32)[C@H](O)[C@@H]1N` the Potency was “inactive”.
With `NCCS` the Potency was “inactive”.
`CCO[Si](CCCS)(OCC)OCC` was tested, and the Potency was “inactive”.
With `CCCC/C=C\CCCCCCCCCC=O` the Potency was “inactive”.
`NNc1nnc(NN)c2ccccc12` was tested, and the Potency was “inactive”.
`CC(=O)c1sc(C)nc1C` was tested, and the Potency was “inactive”.
For `O=C1CCCC(=O)O1`, the Potency was “inactive”.
In the case of `COc1cc2c(cc1OC)[C@@H]1CC(=O)[C@@H](CC(C)C)CN1CC2`, the Potency is reported as “inactive”.
In the case of `CC/C=C\CC1=C(C)CCC1=O`, the Potency is reported as “inactive”.
For `c1ccc2c(c1)ccc1c3ccccc3ccc21`, the Potency was “inactive”.
`COc1ccc2c(c1OC)C(=O)O[C@@H]2[C@H]1c2c(cc3c(c2OC)OCO3)CCN1C` was tested, and the Potency was “inactive”.
For `CC(C)OC(=O)CCCCC(=O)OC(C)C`, the Potency was “inactive”.
`CCCCCCN` was tested, and the Potency was “inactive”.
In the case of `CCOc1cc([N+](=O)[O-])c(OCC)cc1N1CCOCC1`, the Potency is reported as “inactive”.
`C[C@H](N)[C@H](O)c1cccc(O)c1` was tested, and the Potency was “inactive”.
In the case of `CC1(C)S[C@@H]2[C@H](N=CN3CCCCCC3)C(=O)N2[C@H]1C(=O)O`, the Potency is reported as “inactive”.
